This excerpt belongs to a sample that is enriched for hits.
Sm TGR inh = inhibitors of Schistosoma mansoni thioredoxin glutathione reductase | Q962Y6 | purified TGR, DTNB reduction, TNB absorbance 405 nm | Potency, µM (series often up to 114 µM), for inactives: at the top dose activity change, negative = inhibition, usual class: inhibitors | 3% of 360,000 active | AID 485364; note: potency is the fitted concentration of half-maximal effect; % is set by controls: 0 for no effect and ±100 for the full control effect; nearly all actives have a fitted effect of over 60% in size
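Kinetic colorimetric format: TGR-catalysed, NADPH-driven DTNB reduction monitored via TNB absorbance. Enzyme dispensed at 20 nM; compound exposure 15 min at room temperature before reaction start.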
LmPK inh = inhibitors of Leishmania mexicana pyruvate kinase; Potency, µM (top dose mostly 57.5 µM), for inactives: at the highest dose activity change, negative = inhibition, most hits filed as inhibitors; AID 1721; 0.37% of 290,000 active; Q27686; purified LmPK, Kinase-Glo ATP luminescence, 1 h; note: potency is the fitted concentration of half-maximal effect; % is set by controls: 0 for no effect and ±100 for the full control effect
Target sequence (Q27686 whole entry, looked up): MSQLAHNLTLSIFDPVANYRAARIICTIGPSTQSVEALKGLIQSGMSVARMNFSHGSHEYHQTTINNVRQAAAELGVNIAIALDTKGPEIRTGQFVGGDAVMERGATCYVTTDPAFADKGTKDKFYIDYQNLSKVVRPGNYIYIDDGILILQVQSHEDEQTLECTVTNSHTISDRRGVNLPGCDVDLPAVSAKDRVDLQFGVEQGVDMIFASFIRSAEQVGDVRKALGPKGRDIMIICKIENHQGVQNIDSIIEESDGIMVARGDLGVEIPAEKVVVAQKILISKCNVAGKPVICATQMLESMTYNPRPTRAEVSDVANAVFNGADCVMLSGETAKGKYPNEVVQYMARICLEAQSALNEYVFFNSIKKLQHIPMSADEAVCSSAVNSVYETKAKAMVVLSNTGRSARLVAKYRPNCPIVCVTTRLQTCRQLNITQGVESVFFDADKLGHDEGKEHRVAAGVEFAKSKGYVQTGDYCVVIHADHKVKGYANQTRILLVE
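Purified LmPK (0.1 nM) converted ADP (0.1 mM) to ATP with PEP (0.5 mM) in imidazole buffer pH 7.2 with KCl and MgCl2, 1 h at room temperature. ATP was read by Kinase-Glo luminescence; data normalized to uninhibited and no-enzyme controls.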
Cycloheximide cs = affects cycloheximide protein synthesis inhibition readout, counter-screen; cell reporter, cycloheximide protein synthesis inhibition counterscreen; max response, %; 12% of 300,000 active; in the data active = max response mostly above about 13%, no sharp cut-off; inactive = mostly below about 14%; note: read at 38.3 µM for the half of the compounds with a filed dose; 0% is about no effect
TbPYK inhibitor = T. brucei pyruvate kinase inhibition | TbPYK enzyme, Kinase-Glo Plus ATP luminescence, 45 min | 0.12% of 410,000 active | Potency, µM (highest dose often 76.8 µM), inactives show at the top dose activity, negative = inhibition, most hits filed as inhibitors | AID 624173; note: potency is the fitted concentration of half-maximal effect; % is set by controls: 0 for no effect and ±100 for the full control effect; nearly all actives have a fitted effect of over 50% in size
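Activity of T. brucei pyruvate kinase was followed by Kinase-Glo Plus luminescence after the enzyme reacted 45 min at room temperature with 130 uM ADP (final) and substrate. Test compounds were added before ADP at multiple concentrations.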
FBPA Giardia inh = Giardia lamblia aldolase inhibition; A8B2U2; purified Giardia FBPA; Potency, µM (titrated, usually from 59.6 µM), for the others: top-dose activity, negative = inhibition, most hits filed as inhibitors; 0.71% of 290,000 active; AID 2451; note: potency is the fitted concentration of half-maximal effect; % is set by controls: 0 for no effect and ±100 for the full control effect; nearly all actives have a fitted effect of over 55% in size
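Giardia FBPA (40 nM reagent) was preincubated 10 min at RT with compound (up to 57.5 uM final), then substrate plus GAPDH/TPI/NAD/arsenate coupling system with diaphorase/resazurin was added; resorufin fluorescence (525/598 nm) was read after 20 min.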
Shiga toxin inh = inhibitors of Shiga toxin in Vero cells. inhibition, % at 38.7 µM. 9.2% of 290,000 active. Vero cells, Shiga toxin protein synthesis inhibition reporter; in the data active = inhibition mostly above about 28%, no sharp cut-off; inactive = mostly below about 43%; note: 0% is about no effect
* hit, by the source's call; ? = inconclusive; . = no result shown; [ ] = another dose, or the depositor's remark. Unless noted, calls come from the whole dose curve; as a rule, active = well fitted curve in the direction sought with a large enough effect; inconclusive = small, poorly fitted or top-dose-only effect, or another doubt; inactive = no such curve, though single readings can be large; an effect the other way counts as inactive or inconclusive.

SMILES	Sm TGR inh	LmPK inh	Cycloheximide cs	TbPYK inhibitor	FBPA Giardia inh	Shiga toxin inh
CC(=O)Nc1cnc(-c2ccc3c(c2)OCO3)cn1	.	.	.	0%	.	.
CO[C@@H]1COC(=O)[C@@H](C)COC(=O)[C@@H](C)NC(=O)C/C=C\[C@@H]1C	.	.	.	.	3%[12.9 µM]	.
COc1cc(NS(=O)(=O)c2ccc(NC(=O)c3ccc(C(C)=O)cc3)cc2)nc(OC)n1	0%	.	.	-1%	.	.
CN(C)CC/C=C1/c2ccccc2COc2ccccc21	20µM*	10%	-2	.	-1%	-3
O=C(COc1ccc(C2SCCS2)cc1)NNC(=O)C(Cl)Cl	?	5%	22*	2%	21%	48
CNS(=O)(=O)c1cn(CC(=O)N2CCN(c3ccccc3F)CC2)cc1S(=O)(=O)NC	0%	.	.	1%[15.4 µM]	.	.
CN(C)CCCNc1nc(-c2ccc(Cl)cc2)nc2ccccc12	9%	0%	1	1%	7%	-2
O=C(N/N=C/c1ccc2cccnc2c1)c1nc2ccccc2c(=O)[nH]1	15%	-1%	30*	2%	-17%	35*
O=C(CCn1c(=O)c2ccccc2n(CC(=O)Nc2ccc(F)cc2)c1=O)NCCc1ccccc1	8%	.	.	-1%	.	.
O=C(COC(=O)c1ccccc1)NC1CCCC1	2%	-7%	84*	-3%	-3%	109*
CCn1c(SCC(=O)c2cc(C)n(CC3CCCO3)c2C)nc2ccccc21 (stereo not drawn)	?	6%	37*	-23%	-13%	35
Cc1cccc2c1cnn2C(=O)Nc1ccc(Br)cc1F	-12%	0%	7	-8%	2%	22
O=C(N/N=C\c1cccnc1)c1ccccc1O	-24%	-1%	23*	-3%	-4%	33*
C=CCNC(=O)c1ccc(OC2CCN(S(=O)(=O)N(C)C)CC2)cc1	91%	0%	51*	-3%	1%	95*
CCNc1ncc2nc(-c3cccc(C#N)c3)c(=O)n(CCC#N)c2n1	.	.	.	.	3%	.
O=C(NCCCN1CCCC1=O)c1cc2c(s1)CCCCC2	8%	-1%	49*	6%	3%	73*
Cn1c(-c2ccc3c(c2)OCO3)cnc1NC(=O)CCC(=O)NCCc1ccccc1	0%	1%	18*	-12%	13%	65*
O=c1c(Br)c(N2CCCC2)cnn1-c1ccccc1	1%	-1%	47*	-4%	3%	81*
CN(C)c1ccc(-c2cncnc2N(C)Cc2ccco2)cc1	.	.	.	.	-4%	.
CCOc1ccc(-c2nnc(SCC(=O)NC3CC3)o2)cc1	0%	.	.	-5%	.	.
Cc1ccc(OCCCC(=O)Nc2nc3ccccc3[nH]2)cc1	-12%	2%	6	3%	4%	5
O=C(CSc1ccc2nnc(-c3cccnc3)n2n1)NCc1ccco1	32µM*	15%	3	-9%	-13%	-19
CCOc1ccc(NC(=O)CC2C(=O)N(c3ccccc3)C(=O)N2Cc2ccc3c(c2)OCO3)cc1 (stereo not drawn)	1%	.	.	0%	.	.
Cc1ccc2ccc(C3C(=O)c4ccccc4C3=O)nc2c1	.	.	.	-1%	.	.
CCOc1ccc(-c2noc(-c3cccnc3)n2)cc1OC	5%	-8%	15*	-1%	8%	27
O=C(N[C@@H](Cc1c[nH]c2ccccc12)C(=O)NC1CC1)c1ccccc1Cl	-1%	-6%	47*	3%	-3%	28
O=C(CCl)N=c1sccn1Cc1ccccc1Cl	0%	0%	9	-4%	2%	17
Cc1ccc(-n2c(C)cc(C(=O)CSc3nncs3)c2C)cc1	-14%	-8%	45*	-16%	-4%	105*
O=C1CC(NNC(=O)c2cccc(F)c2)C(=O)N1 (stereo not drawn)	-9%	4%	11*	-6%	-7%	24
O=C1c2[nH]nc(-c3ccccc3O)c2C(c2cccc(OCc3ccccc3)c2)N1CCCO (stereo not drawn)	6%	.	.	2%	.	.
